Among all 330,000 compounds or so, about 100 (0.03%) were called active. Entries that show only a call come without a potency. About 1% were inconclusive and are not listed. This is one part of a sample in which actives are shown more often than they occur. Calls come from the whole dose curve; as a rule, active = well fitted inhibition curve with a large enough effect; inconclusive = small, poorly fitted or top-dose-only effect; inactive = flat fitted curve, though single readings scatter.
Potency is the fitted concentration of half-maximal effect.

The assay relates to Chaperonin Mm-Cpn (Methanococcus maripaludis). In words: Inhibitors of TCP-1 ring complex (TRiC) of Methanococcus maripaludis (MmCpn): qHTS.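 For potency: enzyme at 25 nM with ATP substrate at 10 µM during the reaction.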 Note: nearly all actives have a fitted effect of over 80% in size. The following applies: purified Mm-Cpn ATPase, ADP Transcreener TR-FRET; series mostly up to 76.9 µM. An excerpt:
The eukaryotic chaperonin TRiC (for TCP-1 ring complex) is an essential and conserved chaperone required for the folding and activation of 10-15% of the proteins encoded by the human genome. […] The TRiC complex consist of two stacked 7-9 membered rings, each containing a central cavity. Substrates are folded within the cavity in an ATP-dependent manner. TRiC is a complex of eight different, essential proteins. As each of the genes encoding the eight subunits is essential for cell viability and no protocol has been developed to over-express this enzyme to high levels. That is why several groups studying the TRiC chaperonin have turned to the archaeal homolog of TRiC, Methanococcus maripaludis (Mm-CPN), and have used this enzyme as a model system for the study of the type II chaperonin family. Small molecule inhibitors of the Mm-CPN enzyme would be extremely useful to study the mechanism of chaperonin activity. Importantly, TRiC and Mm-CPN both require ATP hydrolysis for function. Furthermore, the ATP binding sites are highly conserved among these type II chaperonins. This provides us with an easy, well tested and straightforward assay to identify inhibitors of chaperonin activity. The Mm-CPN assay was developed in 1536-well plate format using the HTRF Transcreener ADP assay kit (Cisbio, Bedford, MA). This assay applied the time resolved fluorescence resonance energy transfer (TR-FRET) principle. ATP in the presence of Mm-CPN is converted to ADP + Pi. An antibody labeled with Eu3+-Cryptate specific and bound to ADP labeled with […] (d2) competes with the unlabeled ADP generated by Mm-CPN. The resulting TR-FRET signal is inversely proportional to the concentration of ADP in the sample. In this assay a reduction in TR-FRET signal is observed with ATP turnover. NIH Chemical Genomics Center [NCGC] NIH Molecular Libraries Probe Centers Network [MLPCN] MLPCN Grant: DA030554-01A1 Assay Submitter (PI): Judith Frydman, Stanford University
Purified Mm-CPN was supplied by the laboratory of Dr. Judith Frydman. Protein samples were stored at -80C as single use aliquots. Protein was thawed in ambient temperature water bath and placed on ice once thawed. Buffer was prepared fresh day of screen. The buffer composition below was used to prepare the working solution of the Mm-CPN protein and ATP substrate. The buffer is comprised of 30 mM TRIS pH 7.4, 100mM KCl, 5mM MgCl2, and 1mM DTT. A final concentration of 25nM Mm-CPN and 10uM ATP per well were used in the screen. Instructions according to the manufacturer were followed for the ADP Transcreener kit. Used 1536 well Greiner white, medium binding (MB), solid bottom plates. Plates were read on the PerkinElmer EnVision plate reader using Excitation = 320 nm and Emission = […], 665 nm. Protocol- 1.Dispense 1.5ul per well of working [Mm-CPN] = 50nM (or 75 ng / well) 2.Spin plate at 1000 rpm for 30 seconds 3.23nl of compound transferred per well 4.Incubate at 37degC for 10 minutes 5.Dispense 1.5ul per well of working [ATP] = 20uM 6.Incubate at 37degC for 30 minutes 7.Dispense 3ul per well of Anti-ADP Cryptate / ADP-d2 mix (prepared as instructed by Cisbio) 8.Incubate at ambient for 30 minutes 9.Read using EnVision
For orientation: In qHTS, concentration-response curves come from the screen itself.
Take `NC(=O)N1CCCC1C(=O)Nc1ccc(Cl)c(Cl)c1` (stereo not drawn): the Potency result is “inactive”.

As for `N#Cc1ccc(-c2nc3cc(C#N)c(C#N)cc3nc2-c2ccccc2)cc1C#N`, the Potency entry was “inactive”.

Consider `Cc1ccc(-n2c(C)cc(/C=C(\C#N)C(=O)NCC3CCCO3)c2C)cc1` (stereo not drawn), for which the Potency result was “inactive”.

Consider `CCOC(=O)c1c(N)c(C#N)nn1-c1ccccc1C(=O)OC`, for which the Potency entry was “inactive”.

In the case of `Nc1ccccc1C(=O)NC1CCCCNC1=O` (stereo not drawn), the Potency result was “inactive”.

In the case of `CCOc1ccc(NC(=O)CCCCCN2C(=O)[C@@H]3Cc4ccccc4CN3C2=O)cc1`, the Potency entry was “inactive”.

Turning to `CCc1nn(CCCC(=O)Nc2ccc(C)cc2C)c(=O)c2cc3occc3n12`, the Potency result is “inactive”.

With `CC(=O)c1ccc(NC(=O)CCNS(=O)(=O)c2cc(Br)cnc2N)cc1`, the Potency entry is “inactive”.

Consider `O=S1(=O)C=C(SCCN2CCCC2)c2ccccc21`, for which the Potency result is “inactive”.

For the molecule `C=C(C)c1cccc(C(C)(C)NC(=O)NC2CCCC2)c1`, the Potency result is “inactive”.

In the case of `CC1(C)O[C@@H]2CC3C4C[C@H](F)C5=CC(=O)C=CC5(C)C4C(O)CC3(C)[C@]2(C(=O)CO)O1` (stereo partly drawn), the Potency result is “inactive”.

For the molecule `COc1ccccc1-c1sc2ccccc2c1-c1ccc(C(C)=O)cc1`, the Potency was 31.6 µM (active).

In the case of `COc1ccc([C@H]2CC(=O)C=C(/C=C/c3ccc(Cl)cc3)C2)cc1`, the Potency entry was “inactive”.

On to `CCC1SC(CC)C(=O)N(CC(=O)NC2CCCCC2)C1=O` (stereo not drawn), for which the Potency entry was “inactive”.

`CC(NC(=O)COC(=O)c1ccc(Cl)cc1O)c1ccc(F)cc1` (stereo not drawn): the Potency result was “inactive”.

As to `CC(=O)NC(c1cccs1)c1cc(Br)c2cccnc2c1O` (stereo not drawn), the Potency result was “inactive”.

Regarding `COc1cccc(N2CC(C(=O)NCc3n[nH]c(=O)c4ccccc34)CC2=O)c1` (stereo not drawn), the Potency result was “inactive”.

For `CN(C)c1ccc(N/C=C/C(=O)C(F)(F)F)cc1`, the Potency was 25.1 µM (active).

As for `CCC1CCCCN1C(=O)CSc1nc(C)cc(C)n1` (stereo not drawn), the Potency result is “inactive”.

As for `C=CCN1C(=O)c2ccc(C(=O)N3CCC(C(=O)OCC)CC3)cc2C1=O`, the Potency result is “inactive”.

As to `Cc1nc(COc2cccc(Cl)c2)sc1C(=O)/C=C/N(C)C`, the Potency result was “inactive”.

`Cc1ccccc1NC(=O)CCNS(=O)(=O)c1ccc2[nH]c(=O)oc2c1`: the Potency result was “inactive”.

For `c1ccc(-c2nnc3n2NC(c2ccc4c(c2)OCO4)S3)cc1` (stereo not drawn), the Potency entry is “inactive”.

For `CC(C#N)(NC(=O)CN1CCN(S(=O)(=O)c2cc(C(F)(F)F)ccc2Cl)CC1)C1CC1` (stereo not drawn), the Potency result was “inactive”.

Regarding `COc1ccc(CNC(=O)CN2C(=O)NC3(CCCc4sccc43)C2=O)cc1` (stereo not drawn), the Potency entry is “inactive”.

In the case of `Cc1ccc(C)c(NC(=O)C(c2ccccc2)N2CCN(CC(=O)NC3CC3)CC2)c1` (stereo not drawn), the Potency result was “inactive”.

As to `O=C(CCNS(=O)(=O)c1ccccc1)NCCCc1ccccc1`, the Potency result was “inactive”.

Turning to `CC1(C)C/C(=C(/C#N)C(N)=O)CCO1`, the Potency result was “inactive”.
